Experimental data as given in PubChem BioAssay (NCATS).
Results filed as inconclusive are left out. A call without a number means that no potency is given here. Calls of active or inactive are those of the source. The call rests on the fitted dose curve.

Assay: Primary qHTS for inhibitors of SARS-S pseudo-typed particle cell entry (AID 1479145); further: nearly all actives have a fitted effect of over 45% in size
Settings: SARS-S pseudotyped particle cell entry, luciferase reporter; series mostly up to 57.1 µM
Potency means the concentration at half of the fitted maximal effect.

SMILES | Potency
NCCCC(O)(P(=O)(O)O)P(=O)(O)O | inactive
NNc1nncc2ccccc12 | inactive
CN(CCOc1ccc(CC2SC(=O)NC2=O)cc1)c1ccccn1 (centres undefined) | inactive
CN(C)CCCN1c2ccccc2CCc2ccc(Cl)cc21 | 28.2 µM (active)
NC(=O)N/N=C/c1ccc([N+](=O)[O-])o1 | inactive
CC[C@@]1(c2ccccc2)NC(=O)N(C)C1=O | inactive
CCCCOCCOCCOCc1cc2c(cc1CCC)OCO2 | inactive
CC1=C(C(=O)O)N2C(=O)[C@@H](NC(=O)[C@H](N)c3ccc(O)cc3)[C@H]2SC1 | inactive
O=C1NC(=O)C(c2ccccc2)(c2ccccc2)N1 | inactive
O=P(O)(O)C(O)(Cc1cccnc1)P(=O)(O)O | inactive
CC(C)C[C@H](NC(=O)[C@H](CCc1ccccc1)NC(=O)CN1CCOCC1)C(=O)N[C@@H](Cc1ccccc1)C(=O)N[C@@H](CC(C)C)C(=O)[C@@]1(C)CO1 | 1 µM (active)
Cc1oncc1C(=O)Nc1ccc(C(F)(F)F)cc1 | inactive
COC(c1ccccc1)(c1ccccc1)[C@H](Oc1nc(C)cc(C)n1)C(=O)O | inactive
CC(C)NCC(O)COc1ccc(CCOCC2CC2)cc1 (centres undefined) | inactive
CN(C)CCc1c[nH]c2ccc(CS(=O)(=O)N3CCCC3)cc12 | inactive
NC(=O)C(c1ccccc1)(c1ccccc1)[C@@H]1CCN(CCc2ccc3c(c2)CCO3)C1 | inactive
NC[C@H](O)c1ccc(O)c(O)c1 | inactive
CCCCN1C[C@H](O)[C@@H](O)[C@H](O)[C@H]1CO | inactive
Cc1cccc(C)c1OCC(C)N (centres undefined) | inactive
CO/N=C(\C(=O)N[C@@H]1C(=O)N2C(C(=O)O)=C(CSc3nc(=O)c(O)nn3C)CS[C@H]12)c1csc(N)n1 | inactive

SMILES | Potency
CN1C(=O)CC(C)(c2ccccc2)C1=O (centres undefined) | inactive
Cn1c(=O)c2c(ncn2CC(O)CO)n(C)c1=O (centres undefined) | inactive
C[n+]1ccccc1/C=N/O | inactive
C[C@@H]1C[C@H]2[C@@H]3CCC4=CC(=O)C=C[C@]4(C)[C@@]3(F)[C@@H](O)C[C@]2(C)[C@@]1(O)C(=O)CO | inactive
CC(C)NCC(O)COc1cccc2[nH]ccc12 (centres undefined) | inactive
CCCCC1=NC2(CCCC2)C(=O)N1Cc1ccc(-c2ccccc2-c2nn[nH]n2)cc1 | inactive
CCOC(=O)N1CCC(=C2c3ccc(Cl)cc3CCc3cccnc32)CC1 | inactive
Nc1[nH]c(=O)ncc1F | inactive
Cc1cc(C)cc(OCC2CNC(=O)O2)c1 (centres undefined) | inactive
Cc1cnc(C(=O)NCCc2ccc(S(=O)(=O)NC(=O)NC3CCCCC3)cc2)cn1 | inactive
CC1Cc2ccccc2N1NC(=O)c1ccc(Cl)c(S(N)(=O)=O)c1 (centres undefined) | inactive
Nc1nc2c(ncn2COC(CO)CO)c(=O)[nH]1 | inactive
NC(=O)c1cn(Cc2c(F)cccc2F)nn1 | inactive
CC(C)NCC(O)c1ccc(O)c(O)c1 (centres undefined) | inactive
O=C(O)c1cn(C2CC2)c2cc(N3CCNCC3)c(F)cc2c1=O | inactive
O=c1[nH]cc(F)c(=O)[nH]1 | inactive
CO/N=C1\CN(c2nc3c(cc2F)c(=O)c(C(=O)O)cn3C2CC2)CC1CN (centres undefined) | inactive
CCCC(CCC)C(=O)O | inactive
CCOC(=O)[C@H](CCc1ccccc1)N[C@@H](C)C(=O)N1[C@H](C(=O)O)C[C@@H]2CCC[C@@H]21 | inactive
